# High-throughput results as filed in PubChem BioAssay.
# Chronic BCR inh = chronic active BCR signaling inhibition | ABC-DLBCL IkBa-CBG/CBR reporter, luminescence ratio, 4 h | Potency, µM (doses to about 46.1 µM), for the others: at the top dose activity change, negative = inhibition, actives largely listed as inhibitors | 340,000 compounds, 0.05% hits | AID 493014; active means well fitted inhibition curve with a large enough effect in the signal ratio, with a control signal flat, not every such curve was filed as active; inconclusive means small, poorly fitted or top-dose-only effect, or effect the other way, or a change in a side signal; the % refers to the signal ratio;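 further: plate controls were basal doxycycline-induced cells for no effect and cells given 10 µM MG132 for full effect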
#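 Doxycycline induced both beetle luciferases in TMD8 lymphoma cells; IKK-driven degradation limits the IkappaBalpha-fused green signal, while red luminescence normalises for cell number and nonspecific effects. Compounds tested up to 46 uM, 4 hrs.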
# GRP78 ERSR act = inducers of ER stress response in human glioma cells; Potency, µM, for inactives: top-dose activation, most hits filed as activators; 420,000 compounds, 0.02% hits; AID 602332; U87-MG GRP78 promoter luciferase reporter, 16 h; further: series mostly up to about 76 µM; % of control where 0% means no effect; nearly all actives have a fitted effect of over 35% in size
#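 Stably transfected U87-MG human glioma cells carrying a GRP78-based luminescent sensor were seeded at 1000 cells/well, pin-dosed with compounds and incubated 16 h. Luciferase reagent was then added, and end-point luminescence was read after 10 min at room temperature.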
# Apoferritin bind = candidate novel general anesthetic via apoferritin binding; P02791; apoferritin/1-aminoanthracene competitive binding, fluorescence; Potency, µM (titrated, usually from 77.5 µM), for inactives: at the highest dose activity change, negative = displacement, most hits filed as inhibitors; 350,000 compounds, 0.074% hits; AID 485281; further: on the % scale 0 is the no-effect control and ±100 the full control effect; nearly all actives have a fitted effect of over 20% in size
#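 Read-out: endpoint 1-AMA fluorescence, excitation 380 nm and emission 535 nm, after compounds sit 10 min at room temperature with 10 uM horse-spleen apoferritin in 50% saturated 1-AMA/PBS. Values come from four-parameter Hill fits.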
# 12-LOX inh = inhibitors of human 12S-lipoxygenase ALOX12. Potency, µM (highest dose often 108 µM), without a hit: at the top dose activity change, negative = inhibition, most hits filed as inhibitors. 580,000 compounds, 1.1% hits. P18054. purified 12hLO, xylenol orange hydroperoxide absorbance; further: on the % scale 0 is the no-effect control and ±100 the full control effect
# Target sequence (P18054 whole entry, looked up): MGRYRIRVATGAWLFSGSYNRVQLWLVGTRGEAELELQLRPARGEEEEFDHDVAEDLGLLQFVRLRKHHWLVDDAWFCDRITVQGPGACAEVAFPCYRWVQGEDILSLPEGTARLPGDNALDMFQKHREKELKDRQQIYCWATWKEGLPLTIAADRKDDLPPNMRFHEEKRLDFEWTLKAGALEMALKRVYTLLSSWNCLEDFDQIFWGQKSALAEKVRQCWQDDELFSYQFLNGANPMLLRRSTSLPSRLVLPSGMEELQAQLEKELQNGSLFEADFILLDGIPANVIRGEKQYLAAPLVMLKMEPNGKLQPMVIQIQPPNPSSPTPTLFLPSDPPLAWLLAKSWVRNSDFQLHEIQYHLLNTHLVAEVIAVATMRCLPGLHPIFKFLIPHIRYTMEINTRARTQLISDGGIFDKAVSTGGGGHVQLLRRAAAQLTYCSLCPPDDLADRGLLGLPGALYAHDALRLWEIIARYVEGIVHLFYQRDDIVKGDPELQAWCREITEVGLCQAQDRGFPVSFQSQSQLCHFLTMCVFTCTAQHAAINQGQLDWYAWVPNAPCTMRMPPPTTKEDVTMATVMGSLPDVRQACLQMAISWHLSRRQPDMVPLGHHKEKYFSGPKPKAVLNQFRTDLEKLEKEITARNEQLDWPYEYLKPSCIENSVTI
#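 Hydroperoxide product was detected by ferrous iron/xylenol orange as the 573 to 405 nm absorbance ratio. Arachidonic acid at 40 uM (final) was turned over for 30 min at room temperature by 150 nM human 12hLO, pH 7.0 Hepes buffer, after 15 min compound preincubation.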
# * = called active by the depositor; ? = inconclusive; · = no result shown; [ ] = dose if it differs, or a comment. Only some compounds are listed: those with a hit (about 1.1% of all), similar ones and a draw of the others. Unless noted, the call rests on the fitted dose curve; in most records, active means well fitted curve in the direction sought with a large enough effect; inconclusive means small, poorly fitted or top-dose-only effect, or another doubt; inactive means no such curve, though single readings can be large; an effect the other way counts as inactive or inconclusive. Potency means the concentration at half of the fitted maximal effect.
SMILES,Chronic BCR inh,GRP78 ERSR act,Apoferritin bind,12-LOX inh
CC1CCCC(N2CCN(Cc3ccc(Cl)cc3)CC2)C1 (configuration not stated),·,·,·,0.79µM*
O=C(COC(=O)c1ccccc1)Nc1ncc([N+](=O)[O-])s1,?,4%,·,40µM*
CC(C(=O)NN)n1nnc(N2CCOCC2)n1 (configuration not stated),-2%,2%,-17%,?
Cc1ccc(N2CC(c3noc(C4CCN(C(=O)c5ccccc5)CC4)n3)CC2=O)cc1 (configuration not stated),·,·,·,-3%
COC(=O)C1=C(C)N(Cc2ccc(F)cc2)C(=S)NC1c1ccc(Cl)cc1 (configuration not stated),·,·,·,40µM*
Cc1ccc(F)cc1S(=O)(=O)NC(C)CN1CCOCC1 (configuration not stated),·,·,·,2%
COc1cc(/C=C2/C(=O)NN(c3ccc(Cl)cc3)C2=O)ccc1OC(=O)c1ccco1,?,-4%,-4%,8.9µM*
COc1cc(/C=C2/C(=O)NN(c3ccc(Cl)cc3)C2=O)cc(Br)c1O,0%,-4%,-17%,0%
COc1ccc(N(C(=O)c2ccco2)S(=O)(=O)c2cc(OC)ccc2OC)cc1,-3%,40µM*,6%,5%
Cc1cnc(NC(=O)[C@H](C)N2C(=O)C3CCCCC3C2=O)s1 (some centres not stated),4%,0%,-3%,14%
O=C(c1ccc(F)c(Cl)c1)N1CCC[C@H]1c1nc(-c2ccccc2)no1,·,·,·,0%
CCOC(=O)c1sc(NC(=S)NC(=O)C2CC2)cc1C,?,-3%,-7%,-4%
CCC(C(=O)N1CCN(c2ccc(F)cc2)CC1)n1cnc2ccccc2c1=O (configuration not stated),·,·,·,-24%
COc1ccc(C2C=C(c3ccc(Cl)cc3)Nc3nc(-c4ccc(Cl)cc4)nn32)cc1 (configuration not stated),·,-3%,-13%,5.6µM*
OC(CC#CCN1CCCCCC1)(c1ccccc1)c1ccc(-c2ccccc2)cc1 (configuration not stated),·,·,·,18µM*
COc1ccc(CN2CCCCCC2)cc1OC,·,0%,·,2µM*
O=C1NC(=S)SC1=Cc1cc(Br)ccc1O,·,2%,·,25µM*
Cc1cc(C(=O)NCCCOC(C)C)c2c(C3CCCN3)noc2n1 (configuration not stated),·,·,·,14µM*
CCOC(=O)C1=C(N)c2ccccc2CC1C1CCCC1 (configuration not stated),18%,-3%,12%,-1%
COC(=O)c1ccc2c(=O)[nH]c(CN(C)CC(=O)Nc3cccc(F)c3)nc2c1,·,·,·,30%
O=c1cc(CSc2nnnn2-c2ccccc2)[nH]n1-c1ccc(F)cc1,·,·,·,18µM*
CC(=O)NCCNc1nc(-c2cccc(NS(C)(=O)=O)c2)nc2ccccc12,·,6%,·,2.2µM*
O=C1S/C(=C\c2ccc(N3CCOCC3)o2)C(=O)N1c1ccccc1,-7%,-8%,-13%,?
CC(C)c1ccccc1NC(=O)c1cnc2ccccc2n1,·,·,·,-17%
S=c1[nH]nc(COc2ccccc2)n1/N=C/c1cccc(Br)c1,6%,-5%,-5%,32µM*
SMILES,Chronic BCR inh,GRP78 ERSR act,Apoferritin bind,12-LOX inh
O=C(CN1CCN(c2cnn(-c3ccccc3)c(=O)c2Cl)CC1)Nc1ccc2ccccc2c1,·,·,·,-32%
O=c1n(-c2ccncc2)nc2n1CCN([S+](=O)([O-])c1cccs1)C2,·,·,·,58%
S=C(NCCCN1CCOCC1)Nc1ccc(Nc2ccccc2)cc1,-7%,-2%,?,-25%
Cc1ccc(/C=C2\SC(=S)N(C(Cc3ccccc3)C(=O)O)C2=O)cc1 (configuration not stated),14%,-4%,-15%,35µM*
COc1ccc(C(=O)NC(=S)Nc2ccccc2N2CCOCC2)cc1Br,?,-4%,6%,16µM*
O=C1NN=C(c2ccc(Br)cc2)CC1c1ccc(Cl)cc1 (configuration not stated),10%,-5%,-15%,40µM*
O=C(C1CCCN(Cc2ccccc2[N+](=O)[O-])C1)N1CCCCC1 (configuration not stated),0%,-3%,4%,2µM*
COc1cccc(CNc2nc3cc(C(C)=C(C)C)sc3c(=O)n2C)c1,·,1%,·,10µM*
CN(C)c1ccc(C=c2c3cc([N+](=O)[O-])ccc3n3c2cc(-c2ccccc2)[n+]3C)cc1,·,-14%,·,7.9µM*
CCOCCCNC(=O)CSCc1nc(-c2ccc(OC)c(OC)c2)oc1C,·,·,·,14%
COc1ccc(C(=O)NC(=S)NCc2cccnc2)cc1OC,3%,-2%,-10%,?
CC1CCCC(C)N1C(=O)Cc1ccccc1 (configuration not stated),-8%,1%,13µM*,13%
CC12CCC(C/C1=N/NC(=O)Nc1ccccc1)C2(C)C (configuration not stated),5%,0%,-3%,-2%
CCN(CC)CCCn1c(-c2ccc(COc3cc(C)ccc3Cl)cc2)n[nH]c1=S,·,·,·,35µM*
COc1ccc(NC(=O)O[C@@H]2CO[C@H]3[C@@H]2OC[C@@H]3NC(=S)NC2CCCCC2)cc1,·,·,·,0%
CC(O)(c1cccc(F)c1)c1nc(-c2ccncc2)cs1 (configuration not stated),·,-5%,·,6%
CC(C)CCSCC(=O)NCc1cccc(CN2CCCC2)c1,·,·,·,-22%
O=C1NC[C@H](CCCCN2C[C@H](Cc3ccc(O)cc3)N(CC3CCCCC3)C(=O)C2=O)N(CC2CCCCC2)C1=O,·,·,·,45µM*
COc1ccc(-c2c(NC(=O)CC(C)C)oc3c(C)cccc3c2=O)cc1,·,·,·,25%
O=C(c1ccc(Br)cc1)c1coc2ccc(O)cc12,·,5%,·,22µM*
CC(C)C[C@@H]1N[C@H](C(=O)NCC2CC2)Cc2c[nH]c3cccc1c23,·,·,·,58%[176 µM]
O=C(CCCC(=O)c1ccccc1)Nc1ccc(F)cc1,3%,6%,3%,1%
O=C(Cn1nnc(-c2ccccc2)n1)N1CCCC(c2nc3ccccc3s2)C1 (configuration not stated),·,·,·,17%
COc1ccc(N2CSC3=C(C#N)C(c4cc(OC)c(OC)cc4OC)CC(=O)N3C2)c(OC)c1 (configuration not stated),-7%,-4%,?,28µM*
Cc1onc(-c2ccccc2)c1C(=O)NN=Cc1cc(Cl)cc(Cl)c1O,·,·,·,13µM*
SMILES,Chronic BCR inh,GRP78 ERSR act,Apoferritin bind,12-LOX inh
Cc1ccccc1-c1nccc(-n2ccnc2)n1,·,-1%,-12%,7.9µM*
N#Cc1c2nc3ccccc3nc2n2cc(NC(=O)c3ccc(F)cc3)ccc12,16%,-2%,10%,40µM*
CC1CCCCC1NC(=O)COC(=O)c1ccc(S(=O)(=O)NCc2ccco2)cc1 (configuration not stated),?,-2%,?,-10%
CCCCC[C@@H]1C=C(C(=O)O)[C@H](c2ccc(Br)cc2)N1S(=O)(=O)c1ccc(C)cc1,5%,-1%,·,35µM*
COc1ccccc1/C=C/CN1CCC(n2nccc2NC(=O)C2CC2)CC1,2%,-1%,-16%,28µM*
CN(C)CCN(Cc1ccccc1)C(=O)Nc1ccc(C(=O)NCC(F)(F)F)cc1,·,·,·,23%
O=C(NC12CC3CC(CC(C3)C1)C2)C1CC=CCC1 (configuration not stated),·,·,·,-19%
Cn1c(SCC(=O)N2CCCCC2)nc2ccsc2c1=O,·,·,·,-16%
S=c1nn[nH]c2ccccc12,·,2%,·,32µM*
